Compound activity deposited in PubChem by National Center for Advancing Translational Sciences (NCATS).
ELG1 genotox – inducers of genotoxicity in HEK293T ELG1-luciferase cells; 1.3% of 330,000 active; Potency, µM (titrated, usually from 46 µM), without a hit: at the top dose activity change, positive = activation, hits mostly activators; HEK293T ELG1-luciferase reporter, luminescence, 16 h; further: % of control where 0% means no effect; nearly all actives have a fitted effect of over 60% in size
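HEK293T cells expressing luciferase-tagged ELG1 were treated with compound or DMSO for 16 hr at 37°C. Luciferase activity was then read after 30 min with ONE-Glo at room temperature; rising signal flags genetic stress.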
ELG1 DNA repair – blocks ELG1-dependent DNA repair in HEK293T cells. HEK293T ELG1-luciferase reporter, luminescence, 16 h; DNA damage induced by 5-fluorouridine. Potency, µM (series often up to 46.1 µM), without a hit: top-dose activity change, negative = inhibition, actives largely listed as inhibitors. 2.3% of 330,000 active. AID 504467; further: on the % scale 0 is the no-effect control and ±100 the full control effect; nearly all actives have a fitted effect of over 55% in size
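Cells (2,000 per well) received 5-fluorouridine plus test compound or DMSO and were incubated 16 hr at 37 °C, 5% CO2. Luciferase activity was read by luminescence 30 min after ONE-Glo addition; signal suppression marked inhibition of damage-induced ELG1 function.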
SMN2 splice up – SMN2 splice variant enhancement | HEK293 SMN2-luciferase splicing reporter, luminescence, 30-36 h | Potency, µM (series often up to 46.1 µM), inactives show at the top dose activity change, positive = activation, usual class: activators | 2.8% of 210,000 active | AID 1458; further: % of control where 0% means no effect; nearly all actives have a fitted effect of over 55% in size
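qHTS luciferase splicing reporter: luminescence rises when SMN2 exon 7 is included in transfected HEK293 cells. Compound exposure lasted 30-36 h at 37C, with 4.5 mM final sodium butyrate as control, followed by a ONE-Glo read.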
Rab9 promoter act – Rab9 promoter activation | Huh7 Rab9 promoter-luciferase reporter, luminescence, 24 h | Potency, µM (highest dose often 9.22 µM), for inactives: at the top dose activation, negative = inhibition, usual class: activators | 2.8% of 320,000 active | AID 485297; further: % of control where 0% means no effect; nearly all actives have a fitted effect of over 60% in size
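Huh7 cells stably carrying Rab9 promoter–luciferase reporter, plated 1500 cells/well, compound added after 2 h and incubated 24 h at 37 °C; luciferase luminescence then read after 10 min with detection reagent.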
FLuc modulator – counter-screen for miR-21 project: firefly luciferase inhibitors or activators; P08659; purified FLuc, Km substrates, luminescence inhibition; Potency, µM (highest dose often 57.5 µM), inactives show at the highest dose activity change, negative = inhibition, usual class: inhibitors; 6.9% of 360,000 active; AID 588342;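 further: plate controls were vehicle for no effect and reference inhibitor for full effect; nearly all actives have a fitted effect of over 55% in size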
Target sequence (P08659 whole entry, looked up): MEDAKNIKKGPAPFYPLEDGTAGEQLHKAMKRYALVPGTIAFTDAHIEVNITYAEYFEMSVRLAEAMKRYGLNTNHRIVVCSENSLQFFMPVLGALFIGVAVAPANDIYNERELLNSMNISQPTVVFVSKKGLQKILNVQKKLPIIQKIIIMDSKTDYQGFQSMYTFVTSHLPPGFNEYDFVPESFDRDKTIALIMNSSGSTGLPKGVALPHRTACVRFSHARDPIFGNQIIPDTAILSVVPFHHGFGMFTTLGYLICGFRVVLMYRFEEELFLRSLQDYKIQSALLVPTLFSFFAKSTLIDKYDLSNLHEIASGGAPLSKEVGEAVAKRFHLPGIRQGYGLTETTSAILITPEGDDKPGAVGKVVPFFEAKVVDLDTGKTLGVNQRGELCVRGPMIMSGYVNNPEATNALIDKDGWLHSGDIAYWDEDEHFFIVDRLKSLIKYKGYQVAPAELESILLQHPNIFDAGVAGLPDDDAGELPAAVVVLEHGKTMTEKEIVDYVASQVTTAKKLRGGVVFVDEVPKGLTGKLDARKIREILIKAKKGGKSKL
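Purified P. pyralis luciferase, 10 nM final, with Km-level 10 uM D-luciferin and 10 uM ATP in 50 mM Tris acetate pH 7.5, 10 mM Mg acetate, 0.01% Tween-20, 0.05% BSA; 6-point qHTS titration about 60 µM downward; luminescence read.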
NPC1 promoter act – NPC1 promoter activation. Huh7 NPC1 promoter luciferase reporter, 24 h. Potency, µM (top dose mostly 9.22 µM), for the others: at the top dose activation, most hits filed as activators. 2.4% of 320,000 active; further: % of control where 0% means no effect; nearly all actives have a fitted effect of over 60% in size
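Cells: Huh7 expressing luciferase under the NPC1 promoter, 1500/well. Seeded 2 h, compound added, incubated 24 h at 37 °C. Luciferase reagent, 10 min ambient, then luminescence.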
* marks the source's active call; other numbers are inactive results; ? = inconclusive; . = not tested or not shown; [ ] = another dose, or the depositor's remark. This is a sample that favours compounds with a hit; in the whole collection about 9.2% have one here. The call rests on the fitted dose curve; in most records, active means well fitted curve in the direction sought with a large enough effect; inconclusive means small, poorly fitted or top-dose-only effect, or another doubt; inactive means no such curve, though single readings can be large; an effect the other way counts as inactive or inconclusive. Potency means the concentration at half of the fitted maximal effect.

SMILES	ELG1 genotox	ELG1 DNA repair	SMN2 splice up	Rab9 promoter act	FLuc modulator	NPC1 promoter act
O=C(Nc1nc2c(s1)C(=O)CCC2)c1ccccc1	?	?	1.6µM*	0.71µM*	2.7µM*	1.1µM*
COc1ccc(NC(=O)c2ccc(Br)o2)cc1	?	?	14µM*	?	9.5µM*	?
COc1cc(C2=NOC(C(=O)N3CCCCCC3)C2)cc(OC)c1OC (stereo unspecified)	1%	7.3µM*	.	-5%	1%	2%
CCN(CC)c1ccc2cc(C(N)=O)c(=N)oc2c1	?	?	17%	12%	24µM*	3%
COc1cccc(C(=O)O/N=C(\N)Cc2ccc(Cl)cc2)c1	-2%	1%	-4%	-3%	?	1%
Cc1ccc(S(=O)(=O)N2CCOCC2)cc1NC(=O)COC(=O)CNC(=O)c1ccc(C(C)(C)C)cc1	-2%	?	?	-2%	0.95µM*	-2%
O=C(O)/C=C\C(=O)Nc1ccccn1	.	.	-12%[9.22 µM]	.	.	.
O=S(=O)(c1cccc(Br)c1)N1CCN(c2ccnc3cc(Cl)ccc23)CC1	-7%	-25%	.	6%	-2%	-4%
O=C(Nc1cccc(F)c1)c1ccc(-c2ccccc2C(F)(F)F)o1	9%	24%	0%	3%	?	-4%
O=C(c1ccco1)N1CCN(c2ncnc3c2[nH]c2ccc(Br)cc23)CC1	-17%	23µM*	-56%	-8%	?	-1%
O=C(Nc1nc(-c2ccc3ccccc3c2)cs1)c1ccc(N2C(=O)CCC2=O)cc1	2%	-7%	-22%	-10%	-3%	-10%
CC1CCCN(C(=O)COC(=O)CNC(=O)c2sc3ccccc3c2Cl)C1 (stereo unspecified)	-1%	13%	.	-4%	24µM*	-4%
Cc1ccc(/C=N\NC(=O)c2csnn2)cc1	?	?	-3%	2.5µM*	3.8µM*	3.5µM*
COc1ccc(CNc2nc(NCc3ccc(OC)c(OC)c3)n(C(=O)c3cccs3)n2)cc1OC	-3%	?	-2%	-1%	11µM*	-3%
Cc1nc(N)sc1-c1csc(Nc2ccc(Cl)cn2)n1	-1%	?	-47%	16%	17µM*	17%
O=C(CNC(=O)c1ccco1)Nc1ccc(N2CCCCCC2)cc1	?	?	.	28%	17µM*	29%
CC(C)c1ccc(NC2CCCN(C(=O)c3cccc4nccnc34)C2)cc1 (stereo unspecified)	0%[9.26 µM]	2%	.	1%	3%	-4%
CCCc1c(C)nn(-c2ncccc2[N+](=O)[O-])c1C	-1%	10%	6%	-4%	3%	-2%
CC(C)c1ccc2oc(-c3ccc(Cl)c(NC(=O)Cc4ccccc4)c3)nc2c1	.	.	12%	.	4.3µM*	.
Cc1ccc(-n2nc(C)c3c(C(=O)NCCc4ccccc4)cc(C)nc32)cc1	.	.	.	.	48%	.
COCCCn1c(=O)c2sccc2n2c(CCCC(=O)Nc3ccc(F)c(F)c3)nnc12	.	.	-3%	.	-4%	.
CN(C)/C=C/C(=O)c1cnc(-c2ccccn2)s1	25%	?	11µM*	1.6µM*	?	3.2µM*
O=C(Cc1ccccc1)Nc1ccc(N2CCCCC2)cc1	3.3µM*	?	11µM*	?	6µM*	1.8µM*
O=C(NC1CCCc2ccccc21)c1ccccc1Br (stereo unspecified)	-1%	-5%	-11%	-1%	0%	-2%
COc1ccc(NC(=O)N(Cc2nnc3n2CCCCC3)c2ccc(OC)c(Cl)c2)cc1	.	.	.	.	-2%	.
SMILES	ELG1 genotox	ELG1 DNA repair	SMN2 splice up	Rab9 promoter act	FLuc modulator	NPC1 promoter act
COc1ccc2[nH]c(C(=O)Nc3ccc4c(c3)OCO4)cc2c1	17%	?	.	2.8µM*	4.8µM*	3.2µM*
O=C(Nc1ccc2ccccc2n1)c1ccccc1Cl	?	?	.	0.56µM*	1.3µM*	0.71µM*
Cc1ccccc1OCCSc1nc2ccc(NC(=O)c3ccccc3)cc2s1	.	.	.	.	-7%	.
Cc1ccc(/C=N/Nc2ccc3ccccc3n2)o1	?	?	1.1µM*	0.13µM*	0.48µM*	0.71µM*
CC(C)c1cc(C(F)(F)F)n2nc(C(=O)Nc3ccc4c(c3)OCO4)cc2n1	?	?	9%	?	12µM*	28%
CN(C)CCNc1oc(-c2cccc(Cl)c2)nc1C#N	?	1%	22%	6%	-1%	1%
Cc1ccc(C(=O)Nc2ccc3c(c2)n(C)c(=O)c(=O)n3C)cc1	.	.	-6%	.	?	.
COc1ccccc1C(=O)N1CCN(CCNC(=O)C(=O)Nc2ccc(Br)c(C)c2)CC1	-13%	?	.	-2%	-1%	2%
Cc1ccc(-c2nnn(CCC(=O)NC(C)(C)C)n2)cc1	15%	?	?	?	?	22%
Cc1ccc(O)c(Nc2nc(-c3ccccc3)nc3ccccc23)c1	-1%	?	.	4%	-3%	0%
O=C(Oc1ccc(-c2cnc3ccccc3n2)cc1)c1ccco1	16µM*	?	?	?	0.27µM*	?
COC(=O)c1cc(NC(=O)c2ccc(-c3ccc(Cl)cc3Cl)o2)cc(C(=O)OC)c1	.	.	2%	.	3%	.
COc1ccc2c(c1)CCc1cc(C(=O)N3CCN(c4ccc(N5CCOCC5)nn4)CC3)sc1-2	-29%	21µM*	-53%	-4%	?	-5%
COc1cc(OC)cc(C(=O)N[C@H](C(=O)OCc2cc(=O)oc3cc(C)ccc23)C(C)C)c1	-2%	?	-4%	-1%	8.5µM*	-4%
Oc1sc(C=Nc2ccc(F)cc2)c2ccccc12	14%	?	10µM*	2.8µM*	?	3.2µM*
CCCCNC(=S)N/N=C/c1sccc1C	3%	1%	25%	0%	-13%	10%
CSc1ccc(C(=O)N2CCc3ccc(NC(=O)c4ccccn4)cc3C2)cc1	-34%	?	.	?	19µM*	?
